Source: PubChem BioAssay (NCATS)
Where “and” joins values, the source holds several entries; their conditions need not be identical. Equal entries are not always repeated. Results filed as inconclusive are left out. Calls of active or inactive are those of the source. The call rests on the fitted dose curve; in most records, active means well fitted curve in the direction sought with a large enough effect; inconclusive means small, poorly fitted or top-dose-only effect, or another doubt; inactive means no such curve, though single readings can be large; an effect the other way counts as inactive or inconclusive.

Key:
[1] = qHTS Assay for Identifying Gametocytocidal Compounds (AID 743244);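 further: actives lower the fluorescent signal which means gametocytes are killed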; settings: P. falciparum 3D7 stage III-V gametocytes, alamarBlue, 72 h; max response: active compounds read low
Method in brief: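 Fluorescence at Ex 525/Em 598 nm, recorded 24 h after alamarBlue addition, reports residual metabolic activity of 3D7 gametocytes (stages III–V) following 72 h compound exposure at 37 °C, 5% CO2.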

[2] = qHTS assay to identify small molecule inhibitors of chordoma cells - UCH-1 (AID 1259355); settings: UCH-1 chordoma viability, CellTiter-Glo, 48 h, combination, with auranofin plus four topoisomerase inhibitors; series mostly up to 46.1 µM; further: nearly all actives have a fitted effect of over 55% in size
Method in brief: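 Cells (800/well) were seeded and left overnight at 37 C, 5% CO2, then treated with drugs at 15 concentrations plus a combination mix of auranofin, camptothecin, doxorubicin, rubitecan and topotecan. Viability after 48hr was read by CellTiter-Glo luminescence.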

[3] = qHTS assay to identify small molecule inhibitors of chordoma cells - UCH-2 (AID 1259356); settings: UCH-2 chordoma viability, CellTiter-Glo ATP luminescence, 48 h; series mostly up to 46.1 µM
[4] = P-glycoprotein substrates identified in KB-8-5-11 adenocarcinoma cell line, qHTS therapeutic library screen (AID 1346987); settings: KB-8-5-11 (P-gp overexpressing) viability, CellTiter-Glo, 72 h; series mostly up to 44.5 µM; further: nearly all actives have a fitted effect of over 65% in size; further: potency means the concentration at half of the fitted maximal effect
Method in brief: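 KB-8-5-11: colchicine-selected sub-line of KB-3-1 over-expressing P-gp; assay medium lacked colchicine. 72 h drug exposure at 37 degree C, CellTiter-Glo.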
On the % scale 0 is the no-effect control and ±100 the full control effect.

Cc1cccc(Nc2ncccc2C(=O)O)c1C
inactive: max response [1] 39.6% | Potency [2] | Potency [3] | Potency [4]

O=S(=O)(O)CCCS(=O)(=O)O
inactive: max response [1] 2.64% | Potency [2] | Potency [3] | Potency [4]

CC(=O)[O][Al][O]C(C)=O
inactive: max response [1] -11.1% | Potency [2] | Potency [3] | Potency [4]

C[C@H](O)CN(C)C
inactive: max response [1] -4.88% | Potency [2] | Potency [3] | Potency [4]

COc1ccc(/C=C/C(=O)OCCC(C)C)cc1
inactive: max response [1] 3.66% | Potency [2] | Potency [3] | Potency [4]

CCc1ccc(S(=O)(=O)O)cc1
inactive: max response [1] -6.98% | Potency [2] | Potency [3] | Potency [4]

CCCCCCOC(=O)c1cccnc1
inactive: max response [1] 30.2% | Potency [2] | Potency [3] | Potency [4]

CCCCCCCCCCCCCCCCCCOCC(COP(=O)([O-])OCC[N+](C)(C)C)OC (stereo not drawn)
inactive: max response [1] 3.69% | Potency [2] | Potency [3] | Potency [4]

CCCCC/C=C\C/C=C\C/C=C\CCCCC(=O)O
inactive: max response [1] 14.9% | Potency [2] | Potency [3] | Potency [4]

Oc1cc(O)cc(O)c1
inactive: max response [1] 16.3% | Potency [2] | Potency [3] | Potency [4]

O=C(NNCS(=O)(=O)O)c1ccncc1
inactive: max response [1] -7.51% | Potency [2] | Potency [3] | Potency [4]

C[C@@](Cc1ccc(O)c(O)c1)(NN)C(=O)O
inactive: max response [1] -3.47% | Potency [2] | Potency [3] | Potency [4]

CCN(CC)C(=O)[C@]1(c2ccccc2)C[C@@H]1CN
inactive: max response [1] -1.74% | Potency [2] | Potency [3] | Potency [4]

O=[n+]1ccn([O-])c2ccccc21
inactive: max response [1] -5.38% | Potency [2] | Potency [3] | Potency [4]

CCCCC(O)c1ccccc1 (stereo not drawn)
inactive: max response [1] -2.26% | Potency [2] | Potency [3] | Potency [4]

Cn1cc(NC(=O)c2cc(NC(=O)c3cc(NC=O)cn3C)cn2C)cc1C(=O)NCCC(=N)N
inactive: max response [1] 6.22% | Potency [2] | Potency [3] | Potency [4]

C[C@@H]1O[C@@H]1P(=O)(O)O
inactive: max response [1] -12.6% | Potency [2] | Potency [3] | Potency [4]

C=CCCCCCCCCC(=O)OC
inactive: max response [1] 16.7% | Potency [2] | Potency [3] | Potency [4]

NCCCC[C@H](N)C(=O)O
inactive: max response [1] 5.86% | Potency [2] | Potency [3] | Potency [4]

CCCCC[C@H](O)/C=C/[C@@H]1[C@H]2C/C(=C/CCCC(=O)O)O[C@H]2C[C@H]1O
inactive: max response [1] 18.5% | Potency [2] | Potency [3] | Potency [4]

CC(=O)Nc1ccc(NC(=S)NC(=O)c2ccc(C(C)(C)C)cc2)cc1
active: Potency [4] 6.51 µM and 9.2 µM
inactive: max response [1] -8.07% | Potency [2] | Potency [3]

CC/C=C\C/C=C\C/C=C\C/C=C\C/C=C\C/C=C\CCC(=O)O
inactive: max response [1] -1.97% | Potency [2] | Potency [3] | Potency [4]

NS(=O)(=O)c1cc2c(cc1Cl)NC(Cc1ccccc1)NS2(=O)=O (stereo not drawn)
inactive: max response [1] 18.5% | Potency [2] | Potency [3] | Potency [4]

CC(C)Cc1ccc([C@@H](C)C(=O)NS(C)(=O)=O)cc1
inactive: max response [1] 17.9% | Potency [2] | Potency [3] | Potency [4]

CO/N=C(\C(=O)N[C@@H]1C(=O)N2C(C(=O)O)=C(C[N+]3(C)CCCC3)CS[C@H]12)c1csc(N)n1
inactive: max response [1] 15.9% | Potency [2] | Potency [3] | Potency [4]

C=CCN1CCCC1CNC(=O)c1cc(S(N)(=O)=O)cc(OC)c1OC (stereo not drawn)
inactive: max response [1] -2.17% | Potency [2] | Potency [3] | Potency [4]

CO[C@H]1C[C@H](O[C@@H]2/C(C)=C/C[C@@H]3C[C@@H](C[C@]4(CC[C@H](C)[C@@H](C5CCCCC5)O4)O3)OC(=O)[C@@H]3C=C(C)/C(=N/O)[C@H]4OC/C(=C\C=C\[C@@H]2C)[C@]43O)O[C@@H](C)[C@@H]1O
inactive: max response [1] -14.2% | Potency [2] | Potency [3] | Potency [4]

O=P(O)(O)OP(=O)(O)O
inactive: max response [1] 2.77% | Potency [2] | Potency [3] | Potency [4]

CCCC(=O)Nc1c(I)cc(I)c(CC(CC)C(=O)O)c1I (stereo not drawn)
inactive: max response [1] 15% | Potency [2] | Potency [3] | Potency [4]

OCC1(CO)COC(C(Cl)(Cl)Cl)OC1
inactive: max response [1] 24.4% | Potency [2] | Potency [3] | Potency [4]

CO[C@H]1C[C@H](O[C@H]2[C@H](C)[C@@H](O[C@@H]3O[C@H](C)C[C@H](N(C)C)[C@H]3O)[C@@H](C)C[C@]3(CO3)C(=O)[C@H](C)[C@@H](O)[C@@H](C)[C@@H](C)OC(=O)[C@@H]2C)O[C@@H](C)[C@@H]1O
inactive: max response [1] -2.69% | Potency [2] | Potency [3] | Potency [4]

O=C1NC(=O)[C@H]2[C@@H]1[C@@H]1C=C[C@H]2C1
inactive: max response [1] -6.7% | Potency [2] | Potency [3] | Potency [4]

NC(=O)c1ccc[n+]([C@@H]2O[C@H](COP(=O)([O-])OP(=O)(O)OC[C@H]3O[C@@H](n4cnc5c(N)ncnc54)[C@H](O)[C@@H]3O)[C@@H](O)[C@H]2O)c1
inactive: max response [1] 2.6% | Potency [2] | Potency [3] | Potency [4]

COc1cc2c(cc1OC)[C@@H](c1ccccc1)CN(C)CC2
inactive: max response [1] -3.71% | Potency [2] | Potency [3] | Potency [4]

CC(=O)Nc1c(I)c(C(=O)N[C@H]2C(O)O[C@H](CO)[C@@H](O)[C@@H]2O)c(I)c(N(C)C(C)=O)c1I (stereo partly drawn)
inactive: max response [1] 5.57% | Potency [2] | Potency [3] | Potency [4]

CC(C)(Oc1ccc(C2CCCc3ccccc32)cc1)C(=O)O (stereo not drawn)
inactive: max response [1] -6.04% | Potency [2] | Potency [3] | Potency [4]

COc1cc(C)c(/C=C/C(C)=C/C=C/C(C)=C/C(=O)O)c(C)c1C
inactive: max response [1] 1.95% | Potency [2] | Potency [3] | Potency [4]
